Bioassay records (PubChem BioAssay)
The list is not random: actives were taken first. Their share in the collection is about 3.5%.
mHTT-CaM PPI inh – inhibitors of human mutant huntingtin-calmodulin interaction; P42858; AlphaScreen His-mHTT/GST-CaM binding, luminescence; inhibition, % at 15 µM; 190,000 compounds, 3.6% hits
Target sequence (P42858 whole entry, looked up, change not shown): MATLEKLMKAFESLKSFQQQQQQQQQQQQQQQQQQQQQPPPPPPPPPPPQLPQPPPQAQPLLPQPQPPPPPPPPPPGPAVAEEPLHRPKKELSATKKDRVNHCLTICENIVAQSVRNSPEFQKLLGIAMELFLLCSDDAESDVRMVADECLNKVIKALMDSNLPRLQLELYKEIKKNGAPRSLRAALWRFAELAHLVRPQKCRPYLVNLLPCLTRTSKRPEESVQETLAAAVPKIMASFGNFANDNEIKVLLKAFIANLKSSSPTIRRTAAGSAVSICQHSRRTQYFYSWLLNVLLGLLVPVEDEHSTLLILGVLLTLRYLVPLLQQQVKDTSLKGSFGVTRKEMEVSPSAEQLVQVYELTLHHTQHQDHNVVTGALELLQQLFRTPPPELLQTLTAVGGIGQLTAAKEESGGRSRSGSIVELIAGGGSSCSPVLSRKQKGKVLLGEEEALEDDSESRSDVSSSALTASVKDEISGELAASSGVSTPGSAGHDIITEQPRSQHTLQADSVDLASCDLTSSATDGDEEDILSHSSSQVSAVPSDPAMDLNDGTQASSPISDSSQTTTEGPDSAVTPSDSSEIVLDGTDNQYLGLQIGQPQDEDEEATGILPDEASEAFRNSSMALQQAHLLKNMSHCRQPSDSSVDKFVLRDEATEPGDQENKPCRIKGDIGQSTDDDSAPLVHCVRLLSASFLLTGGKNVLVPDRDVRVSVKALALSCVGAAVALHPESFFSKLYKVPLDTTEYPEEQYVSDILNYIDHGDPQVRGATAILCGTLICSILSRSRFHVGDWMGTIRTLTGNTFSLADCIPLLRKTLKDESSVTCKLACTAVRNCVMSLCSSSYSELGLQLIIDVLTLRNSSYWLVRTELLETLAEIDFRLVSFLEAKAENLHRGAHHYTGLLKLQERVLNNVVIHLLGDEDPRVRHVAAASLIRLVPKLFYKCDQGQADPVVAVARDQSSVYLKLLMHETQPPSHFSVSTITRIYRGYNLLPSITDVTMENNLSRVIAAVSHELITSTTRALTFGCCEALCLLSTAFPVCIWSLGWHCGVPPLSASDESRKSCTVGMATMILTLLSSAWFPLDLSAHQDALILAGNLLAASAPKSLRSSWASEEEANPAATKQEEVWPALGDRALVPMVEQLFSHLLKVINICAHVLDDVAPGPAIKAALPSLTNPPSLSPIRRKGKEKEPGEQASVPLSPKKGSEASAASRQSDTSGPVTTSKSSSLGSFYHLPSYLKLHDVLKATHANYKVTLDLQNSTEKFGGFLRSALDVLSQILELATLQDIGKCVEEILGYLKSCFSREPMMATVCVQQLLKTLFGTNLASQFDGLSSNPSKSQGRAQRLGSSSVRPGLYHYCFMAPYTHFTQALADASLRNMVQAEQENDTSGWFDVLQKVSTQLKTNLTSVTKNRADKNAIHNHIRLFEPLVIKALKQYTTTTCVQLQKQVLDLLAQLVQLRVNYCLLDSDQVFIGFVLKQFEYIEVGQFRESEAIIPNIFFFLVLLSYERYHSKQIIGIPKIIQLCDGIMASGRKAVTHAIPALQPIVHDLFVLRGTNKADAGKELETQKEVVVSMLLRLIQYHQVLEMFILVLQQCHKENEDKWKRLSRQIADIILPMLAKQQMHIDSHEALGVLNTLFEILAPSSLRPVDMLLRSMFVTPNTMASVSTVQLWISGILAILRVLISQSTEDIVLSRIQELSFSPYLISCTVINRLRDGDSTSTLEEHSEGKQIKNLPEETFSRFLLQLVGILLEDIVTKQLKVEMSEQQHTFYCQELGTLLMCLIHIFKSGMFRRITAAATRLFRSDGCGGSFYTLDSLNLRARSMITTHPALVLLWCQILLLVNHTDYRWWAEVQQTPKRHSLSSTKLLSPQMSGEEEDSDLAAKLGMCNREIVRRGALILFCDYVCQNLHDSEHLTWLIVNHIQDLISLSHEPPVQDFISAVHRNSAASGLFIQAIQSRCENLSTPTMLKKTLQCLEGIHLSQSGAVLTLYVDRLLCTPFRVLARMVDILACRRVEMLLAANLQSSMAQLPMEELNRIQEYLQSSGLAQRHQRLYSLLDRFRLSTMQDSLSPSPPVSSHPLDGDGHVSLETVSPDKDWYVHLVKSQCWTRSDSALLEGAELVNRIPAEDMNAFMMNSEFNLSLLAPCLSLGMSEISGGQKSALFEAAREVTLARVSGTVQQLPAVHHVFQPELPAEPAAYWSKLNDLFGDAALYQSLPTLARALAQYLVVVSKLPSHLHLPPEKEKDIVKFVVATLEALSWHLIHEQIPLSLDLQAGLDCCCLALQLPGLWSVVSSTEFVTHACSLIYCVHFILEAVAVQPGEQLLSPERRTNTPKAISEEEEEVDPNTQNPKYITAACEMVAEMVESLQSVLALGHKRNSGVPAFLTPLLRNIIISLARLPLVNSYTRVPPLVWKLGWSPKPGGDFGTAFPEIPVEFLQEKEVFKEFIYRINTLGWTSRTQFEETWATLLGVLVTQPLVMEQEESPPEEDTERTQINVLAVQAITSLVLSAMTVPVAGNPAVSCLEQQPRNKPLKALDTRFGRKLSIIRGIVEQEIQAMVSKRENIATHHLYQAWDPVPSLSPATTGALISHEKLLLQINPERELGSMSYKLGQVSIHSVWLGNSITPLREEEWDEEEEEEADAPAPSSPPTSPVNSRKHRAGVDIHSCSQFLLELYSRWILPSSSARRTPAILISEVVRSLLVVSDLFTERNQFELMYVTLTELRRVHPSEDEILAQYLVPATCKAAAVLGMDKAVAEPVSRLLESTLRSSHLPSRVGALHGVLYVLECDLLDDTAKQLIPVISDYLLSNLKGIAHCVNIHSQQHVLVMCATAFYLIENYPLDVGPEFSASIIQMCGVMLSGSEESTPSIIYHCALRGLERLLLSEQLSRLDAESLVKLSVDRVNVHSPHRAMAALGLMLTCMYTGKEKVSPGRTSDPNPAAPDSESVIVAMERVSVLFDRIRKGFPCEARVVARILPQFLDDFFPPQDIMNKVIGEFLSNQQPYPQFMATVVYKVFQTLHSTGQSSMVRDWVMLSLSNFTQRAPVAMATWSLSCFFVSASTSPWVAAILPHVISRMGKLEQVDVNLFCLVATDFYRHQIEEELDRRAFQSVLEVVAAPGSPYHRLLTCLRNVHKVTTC
Pf apPOL block – Pf-apPOL DNA polymerase inhibition; Recombinant Pf-apPOL, molecular beacon fluorescence, 1.5 h; inhibition, % at 10 µM; 210,000 compounds, 0.25% hits
Numbers stand for hits; i = inactive; nt = not tested or not shown. No stated cut-off is given here; in the data, active means inhibition above about 50%; inactive means the rest.

SMILES	mHTT-CaM PPI inh	Pf apPOL block
O=C(c1cccc(Br)c1)N1CCC(n2c(-c3ccoc3)nc3cccnc32)C1 (centres undefined)	55	i
COCC(=O)NCCc1ccc(OC)c(OC)c1	i	98
Cc1ccc(C2CC(c3ccccc3Cl)=NN2C(=O)CN(C)C(=O)C2CC2)cc1 (centres undefined)	88	i
Cc1ccccc1C1CCC2(CC1)CCN(CC[C@@H](O)c1ccccc1)C2=O (some centres undefined)	53	i
CSc1nc2c(c(Nc3ccccc3F)n1)CCC2	i	i
CCCC1N=C(c2ccc(Cl)cc2)CC(c2cccc(OC)c2O)N1 (centres undefined)	52	i
C=CCSc1nnc2c(n1)OC(c1ccc(OCC)cc1)N(C(C)=O)c1ccccc1-2 (centres undefined)	55	i
N[C@@H](Cc1ccc(O)c(O)c1)C(=O)O	nt	i
COc1cccc(C2C=C(c3cccc(Br)c3)Nc3ncnn32)c1 (centres undefined)	59	i
Cc1onc(-c2c(Cl)cccc2Cl)c1C(=O)NNC(=O)CON=Cc1ccc(Cl)cc1Cl	nt	i
Cc1ccc(CCNC(=O)CN(C)S(=O)(=O)c2ccc3[nH]c4c(c3c2)CCCC4)cc1	59	i
C=CCc1ccccc1OCC(O)CN1CCN(c2cccc(Cl)c2)CC1 (centres undefined)	99	i
Cc1ccc2ccc(C(Nc3ccccn3)c3ccsc3)c(O)c2n1 (centres undefined)	76	i
CN(Cc1ccccc1)C(=O)C1CCN(c2cncnc2N2CCCCC2)CC1	i	i
O=C(C(c1ccccc1)c1ccccc1)N1CCCC1	i	i
CCCn1ncc(N2CCC(C(=O)Nc3cc(C)ccc3OC)CC2)cc1=O	77.3	i
O=C(c1cc(F)ccc1Cl)N1CCc2c(nc3cc(-c4ccccc4)[nH]n3c2=O)C1	71	i
O=C(Cn1cc([N+](=O)[O-])nc1[N+](=O)[O-])Nc1cc(Oc2ccccc2)cc([N+](=O)[O-])c1	51.0	i
Cc1cccc(CNC(=O)C2CCN(c3nccc(C)n3)CC2)c1	i	i
CN(C)c1ccc(CN2CCc3nc(N4CCN(c5ncccn5)CC4)ncc3C2)cc1	100	i
CC(=O)NC(=Cc1sc2ccccc2c1C)C(=O)O	nt	i
O=C(NCc1ccc(Cl)cc1)c1ccc(N2CC3CC(C2)c2cccc(=O)n2C3)c([N+](=O)[O-])c1 (centres undefined)	59	i
N#C/C(=C\Nc1ccc(Cl)cn1)c1nc(-c2ccc3c(c2)OCO3)cs1	i	i
Cc1ccc(NC(=O)N2CC=C(c3cn(C(C)C)c4ncccc34)CC2)cc1	i	i
COc1ccc(NC2CC(=O)N(c3cccc(Br)c3)C2=O)cc1 (centres undefined)	i	i
SMILES	mHTT-CaM PPI inh	Pf apPOL block
Cc1ccc(CNC(=O)N2CCC3(CC2)Nc2ccccc2-n2cccc23)cc1	77	i
CCOC(=O)Oc1ccc2c(=O)c(-c3ccccc3Cl)coc2c1	i	i
Cc1cccc(N2CCN(C(=O)c3ccc4c(c3)N(C)C3CCCCN3C4=O)CC2)c1 (centres undefined)	i	i
COc1ccc(-c2nc3ccc(C)cn3c2NC(C)=O)cc1OC	i	i
CC1(C(=O)NCc2cccc(F)c2)CCCN(S(=O)(=O)c2cccc3nsnc23)C1 (centres undefined)	i	i
CC(C)C(=O)NC1CCc2[nH]c3cc(Cl)cc(Cl)c3c2C1 (centres undefined)	68	i
COCCN=C1Nc2ccccc2CNC12CCN(C(=O)Cc1cccc(C)c1)C2 (centres undefined)	i	i
CCCCC(=O)NC(c1ccco1)c1cc([N+](=O)[O-])c2cccnc2c1O (centres undefined)	100.0	i
CCn1ccc2sc(C)c(C(=O)N3CCN(c4ccccc4F)CC3)c2c1=O	i	i
COc1ccc(CCNC(=O)c2nc(-c3cccc(F)c3)n3c2CCCCC3)cc1OC	50.6	i
CC(C)c1cc(Br)c(NC(=O)Nc2ccc(C#N)cc2)c(Br)c1	nt	i
NC(=O)c1nn2c(c1Cl)NC(c1cccs1)CC2C(F)(F)F (centres undefined)	i	i
Cc1cc2[nH]c3c(c2cc1C)CC(NC(=O)C1CCCC1)CC3 (centres undefined)	i	i
O=C(Nc1ccc(Br)cn1)c1cc(I)ccc1Cl	i	i
Cc1nc2ccccc2nc(C)c1=NOCC(=O)Nc1ccccc1Cl	i	i
COc1ccc(Br)cc1C=C1Oc2c(ccc(O)c2CN2CCN(CCO)CC2)C1=O	i	i
COc1cccc(CNc2ccc3c(c2)ncn3C)c1O	i	i
O=C(Nc1nc(CC(=O)N2CCCc3ccccc32)cs1)c1ccco1	i	i
O=C1CCN(CCc2ccccc2)CCN1[C@H](COc1ccccc1)Cc1ccccc1	98.2	i
NC(CCS(=O)(=O)c1ccc(Cl)cc1)=NOC(=O)c1ccccc1Cl	nt	i
CCNC(=O)c1cn2ccnc(-c3ccc(F)cc3)c2n1	i	i
COc1ccc(C2CCCN2C(=O)Nc2cccc(C)c2C)cc1 (centres undefined)	i	i
COc1ccc(C(=O)N2CCCC(COc3ccc(C(=O)N4CCCC4)cc3)C2)c(C)c1 (centres undefined)	i	i
O=S(=O)(c1ccc(Cl)cc1)N1CCC(c2noc(-c3cccc(F)c3)n2)CC1	i	i
Cc1cc2c(=O)n(CC(=O)Nc3cccc(C(F)(F)F)c3)cnc2s1	i	i
SMILES	mHTT-CaM PPI inh	Pf apPOL block
CN(CC(=O)NCCc1ccccc1)S(=O)(=O)c1ccc2[nH]c3c(c2c1)CCCC3	i	i
COc1cccc(N2CC(=O)N(N=Cc3ccc(Cl)cc3)CC2=O)c1	nt	i
COC(=O)Nc1ccc(S(=O)(=O)NC(C)=O)cc1	i	i
O=C1CCCN2N=C(SCc3ccc(Cl)cc3)SC2=N1	i	i
O=C(Nc1nnc(-c2ccc(F)cc2)o1)c1ccc(S(=O)(=O)N2CCc3ccccc3C2)cc1	i	i
COc1ccc(-n2nc3c(c2NC(=O)CC(C)C)CS(=O)(=O)C3)cc1	i	i
CCN1CCC2(CC1)N=C(c1ccc(C)c(C)c1)CC(c1cc(Cl)ccc1O)N2 (centres undefined)	i	i
Cc1cc(=O)[nH]c(-n2nc(C)cc2N)n1	98	i
CCN(CC)c1ccc(NC(=O)Cc2ccccc2)cc1	i	i
Cc1ccccc1NC(=O)N1CCC2(CC1)Nc1ccccc1-n1cccc12	i	i
Cc1cccc(-n2nc3c(c2NC(=O)c2ccc(Cl)cc2)CS(=O)(=O)C3)c1C	i	i
COCCN=C1Nc2ccccc2NC12CCCN(C(=O)c1ccc(C)nc1)C2 (centres undefined)	i	i
N#CCC[C@@H]1CC[C@]2(CCCN(C(=O)c3ccco3)C2)O1	98.8	i
COc1cccc(N2CCN(C(=O)c3cccc(F)c3)C(C)C2=O)c1 (centres undefined)	i	i
Cc1ccccc1C1CC(c2ccc(F)cc2)Nc2nc(N)nn21 (centres undefined)	i	i
